# Measurements taken from PubChem BioAssay (Tox21).
# Inconclusive results are not listed. Calls of active or inactive are those of the source. The call rests on the fitted dose curve; in most records, active means well fitted activation curve with a large enough effect in the signal ratio in the repeat runs (not every such curve was filed as active); inconclusive means weak or mixed curves; inactive means flat fitted curve, though single readings scatter; the % refers to the signal ratio.
# Experiment: qHTS assay to identify small molecule agonists of H2AX (AID 1224845)
# Details: CHO-K1 phospho-H2AX Ser139 HTRF, 3 h; series mostly up to 154 µM
# From the text: National Center for Advancing Translational Sciences [NCATS]
# NIH Chemical Genomics Center [NCGC]
# U.S. Environmental Protection Agency [EPA]
# National Institutes of Environmental Health Sciences [NIEHS]
# National Toxicology Program [NTP]
# U.S. Food and Drug Administration [FDA]
# HTRF phospho-H2AX (Ser139) assay (Cisbio Bioassays, US) enables the quantitative detection of the histone variant H2AX when phosphorylated on serine 139. When double-stranded DNA breaks, either by ionizing radiation or endogenous physiological processes, H2AX becomes phosphorylated at Ser139. This phospho-Ser139 serves as a sensitive biomarker for the detection of such breaks, localizing the site of DNA repair. So, HTRF phospho-H2AX Ser139 is a pertinent assay to study genome stability, the cell cycle, DNA repair, and it serves as a biomarker for cancer, and to understand aging. Wild type CHO-K1 cells were used to identify the inducers of Phospho-H2AX Ser 139 from the Tox21 10K compound collections.
# Tox21 Assay Protocol Summary:
# The CHO-K1 cells suspended in culture medium containing 10% FBS were dispensed at 1000 cells/ 3 ul/well in 1536-well white wall/solid bottom plates (Greiner Bio-One North America, NC) using a Multidrop Combi (Thermo Fisher Scientific Inc., Waltham, MA). After the assay plates were incubated at 37C overnight, 23 nl of compounds at 15 concentrations (from 5-48 columns) or positive control (from 1 to 4 columns) were transferred to the assay plates using a Pintool station (Wako, San Diego, CA) into each well resulting in a final DMSO concentration of 0.76%. After 3hr incubation at 37C, 1 uL/well Supplemented Lysis buffer (diluted 100 fold blocking reagent in lysis buffer) (HTRF Phospho-H2A.X (S139) Assay kit from Cisbio US Inc., Bedford, MA) was added using a Flying Reagent Dispenser (FRD) (Aurora Discovery, CA). After 10sec spin at 1000 rpm in a plate centrifuge, the assay plates were incubated at room temperature for 30 min. Then followed by the addition of 1 uL/well detection buffer (containing a mixture of two antibodies, one labeled with cryptate, Anti pH2AX (S139)-K and another labeled with d2, Anti H2AX-d2) using FRD. After incubation at room temperature for 24 hr, the time resolved fluorescence at excitation 320 nm and emissions at 665 nm and 620 nm was measured using an Envision plate reader (PerkinElmer, Waltham, MA).
# On the % scale 0 is the no-effect control and ±100 the full control effect.
Compound,outcome,activation (H2AX phosphorylation)
CCCCOCC(C)OCC(C)O (stereo not given),inactive,
CNc1ncnc2nc[nH]c12,inactive,
CC(O)CN(CCCN(C)C)CCCN(C)C (stereo not given),inactive,
CCCCCN(CCCCC)C(=O)C(CCC(=O)O)NC(=O)c1ccc(Cl)c(Cl)c1 (stereo not given),inactive,
COc1ccc(N=[N+]([O-])c2ccc(OC)cc2)cc1,inactive,
CC(C)N1C(=O)c2ccccc2C1=O,inactive,
CCCCCCCCCCCCCCC,inactive,
O=C(O)c1ccc[n+]([O-])c1,inactive,
Cc1nccn1CC1CCc2c(c3ccccc3n2C)C1=O (stereo not given),inactive,
CCCCC=O,inactive,
O=C(O)c1cccc(C(=O)O)n1,inactive,
NC(N)=NS(=O)(=O)c1ccc(N)cc1,inactive,
Fc1ccccc1-c1ccccc1,inactive,
C=CCSCC1Nc2cc(Cl)c(S(N)(=O)=O)cc2S(=O)(=O)N1 (stereo not given),inactive,
CC/C=C\CCCCO,inactive,
CCn1cc(C(=O)O)c(=O)c2cc(F)c(N3CCN(C)CC3)cc21,,-0.959% [at 31.6 µM] (inactive)
O=c1[nH]c(=O)n([C@H]2O[C@H](CO)[C@@H](O)[C@@H]2O)cc1/C=C\Br,inactive,
O=C1CC2(CCCC2)CC(=O)N1,inactive,
Cc1ccc(Nc2ccc(O)c3c2C(=O)c2ccccc2C3=O)cc1,inactive,
N#CCN(CC#N)CCN(CC#N)CC#N,inactive,

Compound,outcome,activation (H2AX phosphorylation)
C1=C\CC/C=C\CC/C=C\CC/1,inactive,
CO,inactive,
Cc1ccccc1Br,inactive,
CCCCN(CCO)CCO,inactive,
COc1ccc(COC=O)cc1,inactive,
CCN1CCCC(OC(=O)C(c2ccccc2)c2ccccc2)C1 (stereo not given),inactive,
COc1cc(O)cc(O)c1,inactive,
NC(=O)c1ncn([C@@H]2O[C@H](CO)[C@@H](O)[C@H]2O)c1O,inactive,
CCCCCOC(=O)Nc1nc(=O)n([C@@H]2O[C@H](C)[C@@H](O)[C@H]2O)cc1F,inactive,
O=[N+]([O-])c1ccc(Oc2ccc([N+](=O)[O-])cc2)cc1,inactive,
NC(=O)CCCCC1CCSS1 (stereo not given),inactive,
COC(=O)CCCCCCCCC(=O)OC,inactive,
CCCCNc1ccccc1,inactive,
CO[Si](CCCNCCC[Si](OC)(OC)OC)(OC)OC,inactive,
CCN1CCN(c2cc3c(cc2F)c(=O)c(C(=O)O)cn3C2CC2)CC1,inactive,
C=C(C)C(=O)OCCC(C)OC(=O)C(=C)C (stereo not given),inactive,
CCCCCCCCCCCl,inactive,
C=C(C)C(=O)OCCCCCCCCCCCCCCCCCC,,0.951% [at 31.6 µM] (inactive)
C#CC(O)C(CC)CCCC (stereo not given),inactive,
N[C@@H](CS)C(=O)O,inactive,
